This passage reports Potency and outcome results from PubChem BioAssay (Tox21).

Inconclusive results are not listed. Unmarked numbers belong to inactive results. Activity calls are given as the source filed them. Unless noted, calls follow the shape of the dose curve; as a rule, active = well fitted curve in the direction sought with a large enough effect in the repeat runs; inconclusive = weak or mixed curves; inactive = no such curve, though single readings can be large; an effect the other way counts as inactive or inconclusive.

Test [1] can be described thus: qHTS assay to identify small molecule agonists of the vitamin D receptor (VDR) signaling pathway - cell viability counter screen (AID 743224). Also: nearly all actives have a fitted effect of over 50% in size. Put shortly:
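Here cell health was gauged by luminescent ATP detection (CellTiter-Glo, 30 min RT) in VDR-bla cells that had been incubated with test compounds for 16 h at 37C and 5% CO2.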
For orientation: Quantitative high-throughput screening tests each substance at several concentrations.

Test [2] is described as follows: qHTS assay to identify small molecule antagonists of the vitamin D receptor (VDR) signaling pathway - cell viability counter screen (AID 743225). Also: nearly all actives have a fitted effect of over 50% in size. Put shortly: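 Read-out: CellTiter-Glo luminescence measured 30 min after reagent addition at room temperature. Cells were VDR-bla HEK 293T exposed 16 h at 37C, 5% CO2, to compound with 3 nM final calcitriol agonist.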

The nature of test [3]: qHTS assay to identify small molecule agonists of the NFkB signaling pathway (AID 1159509; active = well fitted curve in the direction sought with a large enough effect in the signal ratio in the repeat runs, not every such curve was filed as active; the % refers to the signal ratio). The method, boiled down:
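NFkB-bla ME-180 cells with a beta-lactamase reporter under an NF-kB response element were plated overnight, treated with compounds in DMSO for 5 hr at 37 C, then loaded with FRET substrate for 1.5 hr at room temperature.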

A short description of test [4]: qHTS assay to identify small molecule agonists of the NFkB signaling pathway - cell viability counter screen (AID 1159515; calls by dose curve; also: nearly all actives have a fitted effect of over 55% in size). The method, boiled down: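 5 hr compound treatment of NFkB-bla ME-180 cells (2,000/well, seeded overnight beforehand), followed by reporter substrate for 1.5 hr. CellTiter-Glo added afterward; luminescence after 30 min RT.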
The nature of test [5]: qHTS assay to identify small molecule antagonists of the retinoid-related orphan receptor gamma (ROR-gamma) signaling pathway - cell viability counter screen (AID 1159520). Also: nearly all actives have a fitted effect of over 50% in size. Also: potency is read from the fitted curve at half-maximal effect. Put shortly: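 Tet-on ROR gamma CHO cells were given compounds for 2 hr, then doxycycline hyclate at 1 uM final, and incubated 16 hr at 37 C. Viability was measured as ATP content by CellTiter-Glo luminescence.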

The target in test [6] is Nuclear receptor ROR-gamma (Homo sapiens) (UniProt P51449). The experiment in a line: qHTS assay to identify small molecule antagonists of the retinoid-related orphan receptor gamma (ROR-gamma) signaling pathway (AID 1159521; also: nearly all actives have a fitted effect of over 50% in size; also: potency is read from the fitted curve at half-maximal effect). Put shortly: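 CHO Tet-on RORγ, RORE-luc reporter. Cpd 2 h pre-incubation, then dox hyclate 1 uM final, 16 h, 37 C/5% CO2. ONE-Glo luminescence; decrease = antagonist.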

Test [7] is described as follows: qHTS assay to identify small molecule agonists of the AP-1 signaling pathway - cell viability counter screen (AID 1159525; calls by dose curve; also: nearly all actives have a fitted effect of over 55% in size). The method, boiled down: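 AP-1-bla ME-180 cells in Opti-MEM with 0.5% dialyzed FBS, compound exposure 5 h at 37 C in 15-point titration. Viability read in the same wells as ATP content by CellTiter-Glo luminescence, normalised to tetra-n-octylammonium bromide and DMSO controls.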

Test [8] is described as follows: qHTS assay to identify small molecule agonists of the RXR signaling pathway - cell viability counter screen (AID 1159529). Also: nearly all actives have a fitted effect of over 50% in size. Also: potency is read from the fitted curve at half-maximal effect. The method, boiled down: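 HEK 293T RXRa-bla cells, 2% CS-FBS; 5 h settle; cpd 16 h 37 C, 5% CO2; CellTiter-Glo 30 min RT, luminescence. Tetraoctyl ammonium bromide as positive control.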
The nature of test [9]: qHTS assay to identify small molecule antagonists of the retinoid acid receptor (RAR) signaling pathway - cell viability counter screen (AID 1159551). Also: nearly all actives have a fitted effect of over 35% in size. The method, boiled down:
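Seed C3RL4 cells; next day add compound, then retinol to 1 uM final; incubate 6 h at 37 C; add CellTiter-Glo; read luminescence after 30 min at RT.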

Test [10] in a line: qHTS assay to identify small molecule agonists of the retinoic acid receptor (RAR) signaling pathway (AID 1159553). Particulars: C3RL4 RARE luciferase reporter, agonist, 6 h; activation: at 73.3 µM (top of the series). The method, boiled down: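 Activation of retinol signaling was monitored via a RARE luciferase reporter in C3RL4 cells. After 6 hr compound treatment at 37 C, detection reagent was added for 30 min at room temperature before luminescence reading.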

Test [11] in a line: qHTS assay to identify small molecule agonists of the AP-1 signaling pathway (AID 1159526; calls by dose curve).
Test [12] concerns the target Retinoic acid receptor RXR-alpha (Homo sapiens) (UniProt P19793). Put plainly: qHTS assay to identify small molecule agonists of the RXR signaling pathway (AID 1159527; calls by dose curve; also: nearly all actives have a fitted effect of over 35% in size; also: potency is read from the fitted curve at half-maximal effect). Put shortly: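 Read-out: beta-lactamase FRET ratio (405 nm excitation, 460 and 530 nm emission) after 2 hr substrate loading at room temperature. Cells were RXR-alpha-UAS-bla HEK 293T treated with compounds for 16 hr in 2% charcoal-stripped FBS medium.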

Test [13] in a line: qHTS assay to identify small molecule antagonists of the retinoic acid receptor (RAR) signaling pathway (AID 1159552; also: nearly all actives have a fitted effect of over 50% in size). Put shortly: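 Cells of the C3RL4 line were seeded, incubated overnight, then dosed with compounds in DMSO followed immediately by retinol (1 uM final). Six hours later luciferase detection reagent went in; signal was measured after 30 min at RT.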
The nature of test [14]: qHTS assay to identify small molecule agonists of the endoplasmic reticulum stress response signaling pathway - cell viability counter screen (AID 1159517; calls by dose curve). Put shortly:
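Counter-screen wells were identical to the reporter wells. Cells were plated at 1,500 per well and dosed for 5 hr, then read for luminescence 30 min after CellTiter-Glo addition.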

Test [15] in a line: qHTS assay to identify small molecule antagonists of the estrogen related receptor signaling pathway with the pleiotropic PPARgamma coactivator (PGC) cell viability counter screen (AID 1224822;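 also: viability read after 17.5 h compound exposure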). The method, boiled down: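 Compounds in DMSO, with positive and negative controls, were applied to PGC/ERR cells (2,000/well) and left 17.5 h at 37 C before CellTiter-Fluor detection.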

Test [16] can be described thus: qHTS assay to identify small molecule antagonists of the estrogen related receptor (ERR) signaling pathway (AID 1224819). Put shortly:
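qHTS in ERR cells, 2,000/well, 1536 format. Cpd (DMSO) added after 6 h settle, 18 h 37 C. One-Glo luminescence, 30 min RT.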

The nature of test [17]: qHTS assay to identify small molecule agonists of the estrogen related receptor (ERR) signaling pathway (AID 1224820). Put shortly:
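ERR reporter cells (NTP line) plated 2,000/well, incubated 6 h at 37 C/5% CO2, then pinned with compounds in DMSO and held 18 h at 37 C. One-Glo added; luminescence read after 30 min at room temperature.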

The subject of test [18] is estrogen-related receptor alpha (ERRalpha) with PGC-1alpha coactivator, human. The experiment in a line: qHTS assay to identify small molecule antagonists of the estrogen related receptor signaling pathway with the pleiotropic PPARgamma coactivator (PGC) (AID 1224821; calls by dose curve). Put shortly: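 Cells engineered for PGC/ERR signalling (line from NTP) were plated 6 h at 37 C/5% CO2, then exposed to DMSO-dissolved compound for 18 h at 37 C. Luciferase activity was read by One-Glo luminescence after 30 min at room temperature.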

Test [19] is described as follows: qHTS assay to identify small molecule agonists of the estrogen related receptor signaling pathway with the pleiotropic PPARgamma coactivator (PGC) (AID 1224823). Put shortly:
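PGC/ERR reporter cells were seeded, rested 6 h at 37 C/5% CO2, then exposed to compounds in DMSO by pin transfer for 18 h at 37 C. Luciferase activity was read as luminescence after One-Glo reagent and 30 min at room temperature.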

Chain of Retinoic acid receptor RXR-alpha (Homo sapiens) (P19793 whole entry, looked up): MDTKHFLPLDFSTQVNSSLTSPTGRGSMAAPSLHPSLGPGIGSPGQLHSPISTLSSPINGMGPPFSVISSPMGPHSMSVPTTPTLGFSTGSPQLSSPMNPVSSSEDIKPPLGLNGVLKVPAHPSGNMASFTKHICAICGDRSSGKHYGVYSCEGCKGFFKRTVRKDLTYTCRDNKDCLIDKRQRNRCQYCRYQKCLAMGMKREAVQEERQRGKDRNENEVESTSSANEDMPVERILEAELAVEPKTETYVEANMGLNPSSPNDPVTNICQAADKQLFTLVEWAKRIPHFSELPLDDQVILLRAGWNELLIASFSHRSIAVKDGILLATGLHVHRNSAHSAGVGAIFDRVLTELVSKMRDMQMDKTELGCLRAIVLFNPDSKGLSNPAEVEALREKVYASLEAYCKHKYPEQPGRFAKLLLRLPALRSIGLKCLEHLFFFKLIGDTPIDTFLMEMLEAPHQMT

Turning to `COC(=O)CS`, the Potency result in test [1], in test [2], in test [3], in [4], in [5] and in test [6] was “inactive” throughout. The Potency entry in [7], in test [8], in [9] and in test [10] was “inactive” each time.

On to `CC(C)(C)C(=O)C(=O)O`, for which the Potency entry in test [1], in [2], in test [3], in [4], in test [5] and in [6] was “inactive” throughout. Further, the Potency entry in [7], in [11], in [12], in test [8], in test [9] and in test [13] was “inactive” throughout. Also, the Potency entry in test [10] is “inactive”.

As for `O=C1c2ccccc2C(=O)c2c(O)c(O)cc(O)c21`, the Potency entry in test [1], in [2], in test [3], in test [4], in [14] and in [6] was “inactive” throughout. In addition, the Potency entry in test [11], in [8] and in test [10] was “inactive” throughout.

As for `Cc1cccc(N(C)C(=S)Oc2ccc3c(c2)CCC3)c1`, the Potency entry in [1], in test [2], in test [3], in test [4], in test [14] and in [7] was “inactive” each time. The Potency entry in test [11], in test [9], in test [13] and in [10] was “inactive” each time.

For `CCOC(=O)c1ccccc1C(=C1C=C(Br)C(=O)C(Br)=C1)c1cc(Br)c(O)c(Br)c1`, the Potency entry in test [1], in [2], in test [3], in [4], in [7] and in test [8] was “inactive” throughout. Further, the Potency result in test [9], in test [13] and in [10] was “inactive” each time. For the same compound, the Potency in test [5] was 51.3 µM (active); in test [6] it was 22.9 µM (active).

Turning to `CC(C)COCC(CN(Cc1ccccc1)c1ccccc1)N1CCCC1` (configuration not stated), the Potency result in [3], in [4] and in test [14] was “inactive” each time. Also, the Potency in [6] was 23.7 µM (active); in [8], 19 µM (active). Also, the result in [15] was inactive.

On to `CCOC(=O)/C=C/C(=O)OCC`, for which the Potency entry in test [1], in [2], in [3], in test [4], in test [5] and in test [6] was “inactive” in each case. Further, the Potency result in test [7], in test [11], in test [12], in test [8], in [9] and in [13] was “inactive” throughout. In addition, in [10], the Potency result was “inactive”.

For `CCCCCCCCOc1ccc(C(=O)O)cc1`, the Potency result in [1], in test [2], in test [3], in test [4], in test [5] and in test [6] was “inactive” each time. The Potency result in [11], in [8] and in [9] was “inactive” throughout. For the same compound, the Potency in test [12] was 19.3 µM (active).

Regarding `NNC(=O)CP(=O)(c1ccccc1)c1ccccc1`, the Potency result in [1], in test [2], in test [3], in test [4], in test [14] and in [7] was “inactive” in each case. Also, the Potency entry in test [11], in [12], in [8], in test [9], in test [13] and in [10] was “inactive” throughout.

In the case of `CC1(C)O[C@@H]2C[C@H]3[C@@H]4C[C@H](F)C5=CC(=O)C=C[C@]5(C)[C@H]4[C@@H](O)C[C@]3(C)[C@]2(C(=O)CO)O1`, the Potency result in test [1], in [2], in test [3], in test [4], in test [14] and in test [7] was “inactive” in each case. The Potency result in [12], in test [8] and in [9] was “inactive” each time.

Turning to `CN1C(=O)c2ccccc2C1=O`, the Potency result in test [3], in test [4], in [5], in test [6], in test [11] and in test [8] was “inactive” throughout. The Potency entry in test [9], in [13] and in test [10] was “inactive” in each case. Besides, the outcome in test [16], in test [17], in test [18], in [15] and in test [19] was inactive.
